# Screens: PubChem BioAssay, National Center for Advancing Translational Sciences (NCATS)
# Hits are enriched below; roughly 21% of the tested compounds scored in any of these assays.
# CHX counter – counter-screen for Shiga toxin inhibitors: cycloheximide protein synthesis inhibition | cell reporter, cycloheximide protein synthesis inhibition counterscreen | max response, % | actives 12% (n = 300,000) | AID 2314; in the data active = max response mostly above about 13%, no sharp cut-off; inactive = mostly below about 14%; note: read at 38.3 µM for the half of the compounds with a filed dose
# HCV inhibitor – blocks hepatitis C virus. Potency, µM (highest dose often 41.8 µM), most hits filed as inhibitors. Huh7.5.1 HCVcc-Cre infection, luciferase reporter, 44 h. actives 3.4% (n = 340,000)
#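 A cell-based infection assay in which seeded cells (1,000 per well) receive test compound after 4 h, are inoculated with HCVcc-Cre at approximately 0.5 moi, and are incubated 44 h before luminescence detection.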
# Pf growth 48h – inhibits P. falciparum growth in the first generation, 48 h; P. falciparum luciferase growth in erythrocytes, 48 h; Potency, µM (series often up to 28.7 µM), actives largely listed as inhibitors; actives 5.9% (n = 310,000); AID 504832
#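 Compounds are pin-transferred into medium, infected erythrocytes (2% hematocrit, 0.1% parasitemia final) are added, and plates sit one parasite generation at 37 C in 5% CO2. Detection reagent is then added and luminescence measured.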
# Shiga inhibitor – inhibitors of Shiga toxin in Vero cells; Vero cells, Shiga toxin protein synthesis inhibition reporter; inhibition, % at 38.7 µM; actives 9.2% (n = 290,000); AID 2315; in the data active = inhibition mostly above about 28%, no sharp cut-off; inactive = mostly below about 43%
# Pf growth 96h – inhibits malaria parasite growth, 96 h; Potency, µM (highest dose often 28.7 µM), most hits filed as inhibitors; P. falciparum luciferase reporter growth, 96 h; actives 6.9% (n = 320,000)
#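 Delayed-death screen, second-generation endpoint: infected erythrocytes, 2% hematocrit, 0.05% parasitemia final; 96 hours at 37 C, 5% CO2; luciferase detection reagent; luminescence decrease equals reduced growth.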
# AMA1 RON2 block – inhibitors of Plasmodium falciparum AMA1-RON2 interaction. AlphaScreen AMA1-biotinylated RON2 peptide binding. actives 0.2% (n = 360,000). Potency, µM (series often up to 58.2 µM), actives largely listed as inhibitors; note: nearly all actives have a fitted effect of over 45% in size
#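 AMA1 (3D7) with his tag at 25 nM final met compounds first, then biotinylated RON2 peptide at 25 nM; detection used donor plus acceptor beads, 10 µg/mL apiece, read by AlphaScreen after 30 min at room temperature.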
# Hits are given with their value; – = inactive; ? = inconclusive; · = no result given; [ ] = remark or other dose. Unless noted, calls come from the whole dose curve; as a rule, active = well fitted curve in the direction sought with a large enough effect; inconclusive = small, poorly fitted or top-dose-only effect, or another doubt; inactive = no such curve, though single readings can be large; an effect the other way counts as inactive or inconclusive.
SMILES,CHX counter,HCV inhibitor,Pf growth 48h,Shiga inhibitor,Pf growth 96h,AMA1 RON2 block
COC(=O)C1=C(O)/C(=C\c2cc(C)n(-c3ccc(F)cc3)c2C)N=C1C,–,–,?,75.3,–,–
CCOc1ccc(N=C2NC(=O)S/C2=C\c2ccc(Cl)cc2)cc1,–,–,–,–,–,–
CCCCn1c(N)c(N(CC(C)C)C(=O)CC2OC(=O)c3ccccc32)c(=O)[nH]c1=O (centres undefined),·,–,?,·,–,–
CC(c1ccncc1)C(C)c1ccncc1 (centres undefined),·,–,?,·,?,–
CC(C)OC(=O)c1ccc(NC(=O)CSc2nc3ncccc3[nH]2)cc1,23,11µM,–,46,?,–
CCc1nonc1NC(=O)c1oc2cc(Br)ccc2c1C,15,–,9.3µM,–,?,–
COc1ccc(-n2nc(C(=O)Nc3ccc4c(c3)OCO4)c3ccccc3c2=O)cc1,–,?,10µM,–,–,–
CCOc1ccccc1N1CCN(Cc2cccc(OC)c2O)CC1,–,?,3.29µM,–,·,–
COc1ccc(NC(=O)N2CCC(n3cnc4ccccc43)CC2)cc1,–,–,?,–,–,–
CCC(=O)N(CCC1(c2ccccc2OC)CCOC(C(C)C)C1)Cc1ccco1 (centres undefined),26,–,10µM,–,10µM,–
CN1CCN(S(=O)(=O)c2cccc(C(=O)Nc3nc(-c4ccccc4)cs3)c2)CC1,24,?,·,30,–,–
COc1ccc(COC(=O)c2cccc(S(=O)(=O)N3CCN(C(C)=O)CC3)c2)cc1,·,–,–,·,–,–
COc1ccc(-c2coc3cc(O)ccc3c2=O)cc1OC,34,?,–,–,?,–
CC1(C(=O)O)CCCN(C(=O)c2cccnc2Oc2ccccc2)C1 (centres undefined),·,·,·,·,·,–
CCN(CC(=O)Nc1c(F)cccc1F)C(=O)C1Cc2ccccc2CN1S(=O)(=O)CC (centres undefined),·,–,–,·,–,–
CCn1cc(C(=O)NC(C)CCc2ccccc2)c(=O)c2cc(S(=O)(=O)N(C)C)ccc21 (centres undefined),–,–,6.6µM,–,–,–
Brc1ccc2[nH]c3nc(SCCN4CCOCC4)nnc3c2c1,–,–,–,–,–,–
CCn1cc(C(=O)NCc2ccc3c(c2)OCO3)c(=O)c2cc(S(=O)(=O)N(C)C)ccc21,–,–,12µM,–,?,?
O=C(Nc1ccccc1)Oc1cccc(Br)c1,14,–,–,–,–,–
CCCCCCCCC(=O)N1C(C)CCC1C (centres undefined),·,·,·,·,·,–
O=C(C[n+]1cn(C(F)F)c2ccccc21)c1ccc(Br)cc1,28.4,–,–,62.4,–,–
NN=C(c1cccc([N+](=O)[O-])c1)c1cccc([N+](=O)[O-])c1,·,–,·,·,·,–
COc1ccccc1N(CC(=O)N1CCCCC1C)S(=O)(=O)c1ccc(Cl)cc1 (centres undefined),·,·,·,·,·,–
CN(CC(=O)Nc1ccccc1Cl)C(=O)c1ccc(N2C(=O)CCC2=O)cc1,·,–,?,·,–,–
COc1ccc(NC(=O)C(=O)NCC(c2ccco2)N2CCc3ccccc32)cc1 (centres undefined),·,?,–,·,–,–
SMILES,CHX counter,HCV inhibitor,Pf growth 48h,Shiga inhibitor,Pf growth 96h,AMA1 RON2 block
Clc1ccc(-c2csc(N3CCSCC3)n2)cc1,35,–,–,114,–,–
OC(CNCc1ccccc1)(c1ccc(F)cc1)c1ccc(F)cc1,–,–,4.7µM,–,2.1µM,–
Oc1ccc(Nc2ncnc3c2oc2ccccc23)cc1,40,?,–,33,–,–
Cc1nn(Cc2c(Cl)cccc2Cl)c(Cl)c1/C=N/NC(=O)c1cccnc1,16,?,?,41,?,–
CCOC(=O)c1sc(=S)n(-c2ccccc2OC)c1N,–,–,–,–,6.6µM,–
O=[N+]([O-])c1ccc(Sc2ncc3ccccn23)nc1,–,–,?,–,9.3µM,–
